Results reported in PubChem BioAssay AID1402 (National Center for Advancing Translational Sciences (NCATS), 2008).
Records with an inconclusive call do not appear. Calls of active or inactive are those of the source. Calls come from the whole dose curve; as a rule, active = well fitted curve in the direction sought with a large enough effect in the signal ratio; inconclusive = small, poorly fitted or top-dose-only effect, or effect the other way, or a change in a side signal; inactive = no such curve, though single readings can be large or run the other way; the % refers to the signal ratio.

Target: Lutropin-choriogonadotropic hormone receptor (Homo sapiens) (UniProt P22888)
Sequence (P22888 whole entry, looked up): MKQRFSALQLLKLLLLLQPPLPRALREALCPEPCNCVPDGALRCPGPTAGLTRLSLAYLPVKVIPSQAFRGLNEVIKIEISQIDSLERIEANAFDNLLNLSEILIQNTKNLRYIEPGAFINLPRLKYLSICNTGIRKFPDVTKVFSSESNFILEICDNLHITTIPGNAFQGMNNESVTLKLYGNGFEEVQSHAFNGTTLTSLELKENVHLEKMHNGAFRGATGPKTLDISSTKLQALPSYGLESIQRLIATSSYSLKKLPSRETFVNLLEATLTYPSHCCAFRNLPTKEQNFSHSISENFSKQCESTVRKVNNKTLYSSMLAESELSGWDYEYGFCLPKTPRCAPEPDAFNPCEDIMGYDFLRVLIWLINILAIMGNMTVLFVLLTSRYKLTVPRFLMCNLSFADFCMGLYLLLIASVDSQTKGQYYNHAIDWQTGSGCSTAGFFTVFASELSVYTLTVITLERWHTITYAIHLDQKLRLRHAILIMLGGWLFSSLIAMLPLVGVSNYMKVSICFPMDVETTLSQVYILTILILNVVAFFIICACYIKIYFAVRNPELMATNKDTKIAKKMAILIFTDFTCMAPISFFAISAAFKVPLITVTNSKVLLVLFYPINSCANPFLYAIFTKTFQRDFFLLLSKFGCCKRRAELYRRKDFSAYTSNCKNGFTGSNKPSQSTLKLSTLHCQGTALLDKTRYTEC
Assay: Counterscreen for Agonists of Thyroid Stimulating Hormone Receptor: HTRF Activity in a Luteinizing Hormone Receptor Cell Line
Conditions: HEK293-LHR cells, cAMP HTRF ratio, 30 min; series mostly up to 91.7 µM
Description: NIH Chemical Genomics Center [NCGC] NIH Molecular Libraries Screening Centers Network [MLSCN] MLSCN Grant: 1 X01 MH080680-01 PI Name: Dr. Marvin Gershengorn, NIH NCGC Assay Overview: Confirmation of Thyroid Stimulating Hormone Receptor Agonists TSH is an alpha/beta heterodimeric glycoprotein hormone secreted from the anterior pituitary gland which belongs to the glycoprotein hormone family. The actions of TSH are mediated by a seven-transmembrane receptor, which upon TSH binding couples preferentially to the G-alpha (s) protein (Gs), resulting in activation of adenylate cyclase and increase in cyclic adenosine 3', 5' monophosphate (cAMP). The TSH receptor (THSR) is mainly expressed in thyroid follicular cells and regulates their growth and function. […] In order to confirm specificity of the compounds to the TSHR, a confirmatory assay was conducted on a similar family member, the Luteinizing Hormone (LH) receptor, transfected into a HEK 293 cell line, using an orthogonal detection technology to measure cAMP stimulation: antibody-based Homogeneous Time Resolved Fluorescence (HTRF).
NCGC Assay Protocol Summary: Homogeneous Time Resolved Fluorescence (HTRF) cAMP Assay. […] Plates were measured using the Envision plate reader (PerkinElmer, Boston, MA) with excitation at 330 nm and emissions of 615 nm and 660 nm. […]

Row | SMILES | outcome
1 | C=CCN1C(=O)C2(C(C(=O)OC)=C(N)Oc3c2c(=O)oc2ccccc32)c2ccccc21 (configuration not stated) | inactive
2 | CCOC(=O)C1=C(N)Oc2c(c(=O)oc3ccccc23)C12C(=O)N(C)c1ccccc12 (configuration not stated) | inactive
